Measured values as given in PubChem BioAssay (NCATS).
Results filed as inconclusive are left out. Calls of active or inactive are those of the source. Calls follow the shape of the dose curve; as a rule, active = well fitted curve in either direction with a large enough effect (not every such curve was filed as active); inconclusive = small, poorly fitted or top-dose-only effect, or another doubt; inactive = flat fitted curve, though single readings scatter.

Assay: AP1 Signaling Pathway (AID 357);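 also: ME-180 reporter cells stimulated with EGF at its EC50 level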
Conditions: ME-180 (cervical carcinoma) AP-1-bla reporter, EGF-induced, beta-lactamase ratio, 5 h; at 17.2 µM (top of the series) unless noted
Method in brief: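 Titration-series screen for positive or negative modulators of EC50 EGF-induced signaling in ME-180 cells carrying an AP-1-driven beta-lactamase reporter. After 5 hours at 37 degrees Celsius, CCF4 460nm/530nm emission ratio gave %Activity; AC50 values derived.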
% is scaled to controls: 0 for no effect and ±100 for the full control effect.

Activity change, negative = inhibition, inactive:
COc1ccc(C2=Nn3c(nnc3-c3ccccc3)SC2)cc1OC -10.8%
Cn1c(SCC(=O)N2CCOCC2)nnc1-c1cccc(NC(=O)c2ccccc2F)c1 -25.9%
CCc1nc(NCC(C)C)c(C#N)c2c1COC(C)(C)C2 -11.6%
COc1ccccc1-c1cc(-c2cc(Cl)ccc2O)n[nH]1 5.68%
CCNC(=O)N(C(=O)NCC)n1c(C)nnc1C 6.49%
O=C(N(c1ccccc1)c1ccccc1)n1ccnc1 7.1%
COc1ccc(CCNC2CC(C)N(C)CC2C)cc1OC (centres undefined) 2.19%
COc1ccc(OCC(=O)N2CCN(C(=O)c3cccc4ccccc34)CC2)cc1 -4.98%
CCOc1nc(Oc2cccc(C(=O)O)c2)nc(Oc2cccc(C(=O)O)c2)n1 29.4%
CCOC(=O)C1=C(N)n2c(s/c(=C\c3ccco3)c2=O)=C(C(=O)OC(C)C)C1c1ccco1 (centres undefined) 9.43%
COc1cc(C2C(C(=O)c3cccs3)=C(O)C(=O)N2c2cc(C)on2)ccc1O (centres undefined) -2.96%
COc1ccc(OC)c(C2/C(=C(\O)c3ccc4c(c3)OCCO4)C(=O)C(=O)N2CCCN(C)C)c1 (centres undefined) 4.27%
CCCCOC(=O)c1[nH]c(C)c(C(=O)OC)c1C -3.13%
CCc1nc2n[nH]c(N)c2c2c1CSC(C)(C)C2 1.67%
Cn1c(NCc2cccnc2)nc2c1c(=O)n(Cc1ccccc1F)c(=O)n2C -1.33%
OC(CCCN1CCC(O)(c2ccc(Cl)cc2)CC1)c1ccc(F)cc1 (centres undefined) -2.74%
CC(=O)Nc1cc2c(cc1Br)OCCO2 0.764%
COc1cccc(Cn2c(NCc3ccco3)nc3c2c(=O)n(C)c(=O)n3C)c1 -11%
CCOc1cccc(NC(=O)C2CC(=O)NC(=Nc3ccccc3)S2)c1 (centres undefined) -5.62%
COC(=O)/C=c1/s/c(=C(/C#N)C(=O)N2CCCCC2)n(-c2ccccc2)c1=O 26%
CC1(C)Cc2c(sc3c2C(=O)N(c2ccccc2)C2=NCCCN23)CO1 9.3%
Cn1c(=O)c2c(nc(NCc3ccc4c(c3)OCO4)n2Cc2ccccc2F)n(C)c1=O -24.1%
COc1ccccc1-n1c(=O)c2c3c(sc2n2c(SC(C)C)nnc12)CCC3 -5.57%
COc1cc(C)nc(Nc2nc(C)c(C(C)=O)s2)n1 12.9%
COc1ccc2c(=O)c(-c3nc(C)cs3)coc2c1 13.2%
c1cncc(-c2nnc3sc(-c4ccco4)nn23)c1 -2.13%
Cn1c(OCc2cccnc2)nc2c1c(=O)n(Cc1ccccc1)c(=O)n2C -12.1%
Cn1c(SCC(=O)N2CCOCC2)nnc1-c1ccc(Cl)cc1Cl -13.7%
COc1c(O)ccc2cnn(-c3ccccc3C)c(=O)c12 12.5%
CCCCOc1ccc(C(=O)N2CCCC2C(=O)O)cc1 (centres undefined) -0.0169%
CCN(CC)CCN1C(=O)c2ccccc2NC1c1cc(OC)c(OC)c(OC)c1 (centres undefined) 8.96%
CCN(CC)CCCN1C(=O)C(=O)/C(=C(/O)c2ccc(C)cc2)C1c1ccccn1 (centres undefined) 3.29%
CNc1oc(-c2ccc(Cl)cc2)nc1C#N -1.98%
CN(C)CCNc1nc(-c2ccco2)c2c(c1C#N)CC(C)(C)OC2 9.95%
CCCc1cc(=O)oc2c(C)c(O)c(CN3CCCCC3)cc12 6.18%
COC(=O)C(NC(C)=O)(Nc1ccc(Br)cn1)C(F)(F)F (centres undefined) 0.568%
CCOC(=O)CNS(=O)(=O)c1cc(-c2nn(C)c(=O)c3ccccc23)ccc1C 7.12%
CCOC(=O)Oc1ccc2c(c1)C(C)=CC(C)(C)N2C(=O)OCC 4.5%
CC(O)CNc1nc2c(c(=O)n(C)c(=O)n2C)n1CCc1ccccc1 (centres undefined) -2.48%
